Data on 39 compounds can be found in PubChem BioAssay (Tox21).

SMILES strings stand for the structures. “And” between values parts separate entries of the source, which are not always exact repeats. Equal entries are not always repeated. Records with an inconclusive call do not appear. Where a call stands in place of a potency, no number is given. More than one record can exist for a structure, and the calls need not agree. The source made the active and inactive calls. Calls come from the whole dose curve; as a rule, active = well fitted curve in the direction sought with a large enough effect in the repeat runs; inconclusive = weak or mixed curves; inactive = no such curve, though single readings can be large; an effect the other way counts as inactive or inconclusive.
Potency is the fitted concentration of half-maximal effect.

The nature of the first assay: A CellTox Green Cytotoxicity Assay to monitor cytotoxicity in HepG2 cells - 16 hour (AID 1224876). Note: nearly all actives have a fitted effect of over 45% in size. Particulars: CellTox Green fluorescence; series mostly up to 76.8 µM; cytotoxicity increase: at the top concentration. The method, boiled down:
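Measurements at 0, 8, 16, 24, 32 and 40 h of treatment captured CellTox Green fluorescence in HepG2 cells that had been co-plated with reagent and preincubated 5 h at 37 C/5% CO2.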
Consider `CCC(C)OC(=O)c1ccc(O)cc1` (stereo unspecified), for which the “cytotoxicity increase” value was 13.7% (inactive).
In the case of `C/C=C/C(=O)O`, the Potency result was “inactive”.
As for `Cn1cnc([N+](=O)[O-])c1Sc1ncnc2nc[nH]c12`, the “cytotoxicity increase” value was -13.1% [at 35.3 µM] (inactive).
Regarding `Cc1cccc(N(C)C(=S)Oc2ccc3ccccc3c2)c1`, the Potency result is “inactive”.
Still for that read-out and setting: the value for `O=C=Nc1ccc(Cc2ccc(N=C=O)cc2)cc1` was “inactive”; that for `O=CCc1ccccc1` was “inactive”; that for `CC(C(=O)O)c1cccc(C(=O)c2ccccc2)c1` (stereo unspecified) was “inactive”.
Still for that read-out and setting: the entry for `CC(=O)C1(C)CC2=C(CCCC2(C)C)CC1C` (stereo unspecified) is “inactive”; for `c1cc(N(CC2CO2)CC2CO2)ccc1OCC1CO1` (stereo unspecified) it is “inactive”; for `Nc1ccccc1N` it is 56.2 µM (active) and inactive.
The same measure, in the same setting: the entry for `CCOCCOCCO` is “inactive”; for `CN(C)C(=N)N=C(N)N` it is “inactive”; for `COC(C)COC(C)COC(C)CO` (stereo unspecified) it is “inactive”.
With `O=C1c2cccc(O)c2C(=O)c2c(O)cccc21`, the Potency entry is “inactive”.
Consider `O=C(O)c1ccccc1Nc1cccc(C(F)(F)F)c1`, for which the Potency entry is “inactive”.
On to `Cc1ccc2c(n1)Oc1ccc(C(C)C(=O)OCC(=O)N(C)C)cc1C2` (stereo unspecified), for which the Potency entry is “inactive”.
In the case of `O=C(Nc1ccc(Cl)cc1)Nc1ccc(Cl)c(Cl)c1`, the Potency result is “inactive”.
For `C#C[C@]1(O)CC[C@H]2[C@@H]3CCc4cc(OC)ccc4[C@H]3CC[C@@]21C`, the “cytotoxicity increase” value was 18.7% [at 35.3 µM] (inactive).
On the same count and under the same terms, the figure for `O=C(c1ccccc1)c1ccccc1O` is 6.39% (inactive).
For `C#C[C@]1(O)CC[C@H]2[C@@H]3CCC4=Cc5oncc5C[C@]4(C)[C@H]3CC[C@@]21C`, the Potency entry was “inactive”.
With `CCCCc1oc2ccccc2c1C(=O)c1cc(I)c(OCCN(CC)CC)c(I)c1`, the Potency is 44 µM (active).
As to `CCCCC(CC)COC(=O)c1ccc(N(C)C)cc1` (stereo unspecified), the Potency result was “inactive”.
In the case of `C=CC(C)(CCC=C(C)C)OC(C)=O` (stereo unspecified), the Potency entry is “inactive”.
As to `COc1ccccc1/C=C/C=O`, the Potency result is “inactive”.
Same read-out and setting: the value for `CC(=O)c1ccccn1` was “inactive”; that for `CC(=O)Oc1ccccc1C(=O)Nc1ncc([N+](=O)[O-])s1` was “inactive”; that for `CC(C)Oc1ccc2c(=O)c(-c3ccccc3)coc2c1` was “inactive”.
Consider `Oc1ccc(O)cc1`, for which the Potency entry is “inactive”.
On the same count and under the same terms, the entry for `OC[C@H]1O[C@@H]2O[C@H]3[C@H](O)[C@@H](O)[C@@H](O[C@H]4[C@H](O)[C@@H](O)[C@@H](O[C@H]5[C@H](O)[C@@H](O)[C@@H](O[C@H]6[C@H](O)[C@@H](O)[C@@H](O[C@H]7[C@H](O)[C@@H](O)[C@@H](O[C@H]8[C@H](O)[C@@H](O)[C@@H](O[C@H]1[C@H](O)[C@H]2O)O[C@@H]8CO)O[C@@H]7CO)O[C@@H]6CO)O[C@@H]5CO)O[C@@H]4CO)O[C@@H]3CO` is “inactive”; for `CN(C)CCC=C1c2ccccc2CCc2ccccc21` it is 24.5 µM (active); for `O=C(Nc1ccc([N+](=O)[O-])cc1Cl)c1cc(Cl)ccc1O` it is “inactive and 29.3 nM (active)”.
`Brc1cc(Oc2cc(Br)c(Br)c(Br)c2Br)c(Br)c(Br)c1Br`: the Potency result is “inactive”.
As to `CCC(C)c1ccccc1O` (stereo unspecified), the Potency entry is “inactive”.
Take `S=C(NC1CCCCC1)NC1CCCCC1`: the Potency entry was “inactive”.
`CCCCOCCOCCO`: the Potency entry is “inactive”.
Still for that read-out and setting: the value for `O=C(COc1ccc(Cl)cc1)N1CCN(Cc2ccc3c(c2)OCO3)CC1` was “inactive”.
`O=C(c1ccc(OCCN2CCCCC2)cc1)c1c(-c2ccc(O)cc2)sc2cc(O)ccc12`: the “cytotoxicity increase” value is 23.6% [at 35.3 µM] (inactive).
Turning to `CC(C)OC(=O)C(C)(C)Oc1ccc(C(=O)c2ccc(Cl)cc2)cc1`, the “cytotoxicity increase” value is -10.1% (inactive).
Consider `O=C(/C=C/C=C/c1ccc2c(c1)OCO2)N1CCCCC1`, for which the Potency entry was “inactive”.

Another assay is described as follows: qHTS RealTime-Glo MT Cell Viability Assay in HepG2 cells - 32 hour (AID 1224877). Note: nearly all actives have a fitted effect of over 55% in size. Particulars: RealTime-Glo luminescence; series mostly up to 76.8 µM; activity change, negative = cytotoxic: at the top concentration. The procedure, abridged: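 Cells + NanoLuc/prosubstrate dispensed (600 cells/well) → 5 h at 37 C/5% CO2 → compounds in DMSO transferred → 40 h incubation at 37 C, luminescence read at 0, 8, 16, 24, 32, 40 h.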
In general terms: qHTS replaces the single test concentration by a dilution series.
On to `CCC(C)OC(=O)c1ccc(O)cc1` (stereo unspecified), for which the Potency entry is “inactive”.
For the compound `C/C=C/C(=O)O`, the Potency result is “inactive”.
`Cn1cnc([N+](=O)[O-])c1Sc1ncnc2nc[nH]c12`: the Potency entry is “inactive”.
On to `Cc1cccc(N(C)C(=S)Oc2ccc3ccccc3c2)c1`, for which the Potency entry was “inactive”.
Still for that read-out and setting: the value for `O=C=Nc1ccc(Cc2ccc(N=C=O)cc2)cc1` was “inactive”.
`O=CCc1ccccc1`: the Potency result is “inactive”.
Same read-out and setting: the entry for `CC(C(=O)O)c1cccc(C(=O)c2ccccc2)c1` (stereo unspecified) is “inactive”; for `CC(=O)C1(C)CC2=C(CCCC2(C)C)CC1C` (stereo unspecified) it is “inactive”.
`c1cc(N(CC2CO2)CC2CO2)ccc1OCC1CO1` (stereo unspecified): the “activity change, negative = cytotoxic” value is 0.517% (inactive).
Regarding `Nc1ccccc1N`, the Potency entry was “inactive”.
In the case of `CCOCCOCCO`, the Potency result was “inactive”.
For the compound `CN(C)C(=N)N=C(N)N`, the Potency entry is “inactive”.
As for `COC(C)COC(C)COC(C)CO` (stereo unspecified), the Potency entry was “inactive”.
For the compound `O=C1c2cccc(O)c2C(=O)c2c(O)cccc21`, the Potency result was “inactive”.
Still for that read-out and setting: the value for `O=C(O)c1ccccc1Nc1cccc(C(F)(F)F)c1` was “inactive”; that for `Cc1ccc2c(n1)Oc1ccc(C(C)C(=O)OCC(=O)N(C)C)cc1C2` (stereo unspecified) was “inactive”; that for `O=C(Nc1ccc(Cl)cc1)Nc1ccc(Cl)c(Cl)c1` was “inactive”.
As to `C#C[C@]1(O)CC[C@H]2[C@@H]3CCc4cc(OC)ccc4[C@H]3CC[C@@]21C`, the Potency entry was “inactive”.
As to `O=C(c1ccccc1)c1ccccc1O`, the Potency entry is “inactive”.
On the same count and under the same terms, the value for `CCCCc1oc2ccccc2c1C(=O)c1cc(I)c(OCCN(CC)CC)c(I)c1` was 39.2 µM (active) and 23.9 µM (active); that for `CCCCC(CC)COC(=O)c1ccc(N(C)C)cc1` (stereo unspecified) was “inactive”.
Regarding `C=CC(C)(CCC=C(C)C)OC(C)=O` (stereo unspecified), the Potency result was “inactive”.
Still for that read-out and setting: the entry for `COc1ccccc1/C=C/C=O` is “inactive”.
Consider `CC(=O)c1ccccn1`, for which the Potency result is “inactive”.
As to `CC(=O)Oc1ccccc1C(=O)Nc1ncc([N+](=O)[O-])s1`, the Potency entry was “inactive”.
On to `CC(C)Oc1ccc2c(=O)c(-c3ccccc3)coc2c1`, for which the Potency result was “inactive”.
Consider `Oc1ccc(O)cc1`, for which the Potency result was “inactive”.
Turning to `OC[C@H]1O[C@@H]2O[C@H]3[C@H](O)[C@@H](O)[C@@H](O[C@H]4[C@H](O)[C@@H](O)[C@@H](O[C@H]5[C@H](O)[C@@H](O)[C@@H](O[C@H]6[C@H](O)[C@@H](O)[C@@H](O[C@H]7[C@H](O)[C@@H](O)[C@@H](O[C@H]8[C@H](O)[C@@H](O)[C@@H](O[C@H]1[C@H](O)[C@H]2O)O[C@@H]8CO)O[C@@H]7CO)O[C@@H]6CO)O[C@@H]5CO)O[C@@H]4CO)O[C@@H]3CO`, the Potency result is “inactive”.
`CN(C)CCC=C1c2ccccc2CCc2ccccc21`: the Potency result is “inactive and 49 µM (active)”.
With `Brc1cc(Oc2cc(Br)c(Br)c(Br)c2Br)c(Br)c(Br)c1Br`, the Potency result was “inactive”.
Turning to `CCC(C)c1ccccc1O` (stereo unspecified), the Potency entry was “inactive”.
Take `S=C(NC1CCCCC1)NC1CCCCC1`: the Potency entry was “inactive”.
As to `CCCCOCCOCCO`, the Potency entry was “inactive”.
For `O=C(COc1ccc(Cl)cc1)N1CCN(Cc2ccc3c(c2)OCO3)CC1`, the Potency entry is “inactive”.
As for `O=C(c1ccc(OCCN2CCCCC2)cc1)c1c(-c2ccc(O)cc2)sc2cc(O)ccc12`, the Potency is 55 µM (active) and 54.9 µM (active) and inactive.
Take `CC(C)OC(=O)C(C)(C)Oc1ccc(C(=O)c2ccc(Cl)cc2)cc1`: the Potency entry was “inactive”.
In the case of `O=C(/C=C/C=C/c1ccc2c(c1)OCO2)N1CCCCC1`, the Potency result was “inactive”.
